G9a inh = G9a (human) methyltransferase inhibition. Potency, µM (top dose mostly 102 µM), for inactives: top-dose activity, negative = inhibition, usual class: inhibitors. 350,000 tested, 8.8% active. G9a H3K9 monomethylation, AlphaScreen, 2 h. AID 504332. Q96KQ7; further: on the % scale 0 is the no-effect control and ±100 the full control effect; nearly all actives have a fitted effect of over 75% in size
Target sequence (Q96KQ7 913-1193 limits assumed): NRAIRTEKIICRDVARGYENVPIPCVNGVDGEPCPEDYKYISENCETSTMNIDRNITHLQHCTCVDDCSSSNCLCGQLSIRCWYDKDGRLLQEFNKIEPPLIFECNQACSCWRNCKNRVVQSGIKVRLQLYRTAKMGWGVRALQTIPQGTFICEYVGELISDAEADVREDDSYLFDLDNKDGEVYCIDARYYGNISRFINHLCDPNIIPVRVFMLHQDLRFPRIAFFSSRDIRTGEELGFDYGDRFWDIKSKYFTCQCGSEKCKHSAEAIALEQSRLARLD
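Using a bead-based AlphaScreen, monomethylated H3K9 product from 2 h room-temperature reactions (G9a 20 nM, peptide 500 nM, SAM 20 uM) was detected with 0.5 ug/mL rabbit anti-H3K9me1 antibody.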
BAZ2B inh = blocks human BAZ2B. Q9UIF8. AlphaScreen BAZ2B-H3K14Ac peptide displacement. Potency, µM (titrated, usually from 114 µM), for the others: at the top dose activity change, negative = inhibition, hits mostly inhibitors. 360,000 tested, 4.4% active. AID 504333; further: on the % scale 0 is the no-effect control and ±100 the full control effect; nearly all actives have a fitted effect of over 60% in size
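Protein-peptide AlphaScreen: BAZ2B 50 nM, b-H3K14Ac 50 nM, 1x PBS pH 7.4 + 0.01% Tween-20. Preincubation 30 min RT; cpd 30 min RT (top 110 uM); beads 20 min RT, light-protected.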
Sfp PPTase inh = Sfp phosphopantetheinyl transferase inhibition; Q9F4F7; Biochemical Sfp PPTase activity, qHTS; Potency, µM, for the others: largest response in the series, negative = inhibition, most hits filed as inhibitors; 310,000 tested, 3.5% active;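 further: the enzyme is Sfp with the accession as filed and its product quenches rhodamine fluorescence; 0% = enzyme reaction without inhibitor and -100% = no enzyme wells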
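Reaction rates are the 30-min fluorescence difference (ex 525, em 598 nm) in wells containing 15 nM Sfp, 5 uM rhodamine-CoA and 12.5 uM BHQ-2-YbbR at pH 7.6 with 10 mM MgCl2.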
JMJD2A Tudor inh = JMJD2A Tudor domain (human) inhibition. Potency, µM (doses to about 114 µM), for inactives: at the highest dose activity change, negative = inhibition, usual class: inhibitors. O75164. AID 504339. 390,000 tested, 4.4% active. AlphaScreen JMJD2A-Tudor / H3K4me3 peptide binding; further: on the % scale 0 is the no-effect control and ±100 the full control effect; nearly all actives have a fitted effect of over 50% in size
HP1b binding inh = inhibitors of HP1-beta chromodomain binding to methylated histone tails. AlphaScreen HP1-beta / biotin-H3K9me3 peptide binding. P83916. Potency, µM (top dose mostly 114 µM), for the others: top-dose activity change, negative = inhibition, hits mostly inhibitors. 390,000 tested, 0.56% active; further: nearly all actives have a fitted effect of over 70% in size
Target sequence (P83916 whole entry, looked up): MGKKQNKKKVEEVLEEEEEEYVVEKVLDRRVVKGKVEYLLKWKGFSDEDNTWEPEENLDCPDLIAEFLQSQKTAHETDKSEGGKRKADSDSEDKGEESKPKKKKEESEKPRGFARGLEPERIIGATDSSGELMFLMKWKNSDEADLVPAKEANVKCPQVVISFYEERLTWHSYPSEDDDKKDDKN
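AlphaScreen: HP1-beta (50 nM) preformed 30 min with biotin-H3(1-18)K9me3 peptide (50 nM) in PBS pH 7.4, 0.01% Tween-20. Compound added for 30 min at RT, then streptavidin donor/nickel chelate acceptor beads (10 ug/mL) for 30 min.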
Starred values were filed as active, the others as inactive; u = inconclusive; x = not tested or not shown; [ ] = remark or other dose. Hits are enriched below; roughly 12% of the tested compounds scored in any of these assays. The call rests on the fitted dose curve; in most records, active means well fitted curve in the direction sought with a large enough effect; inconclusive means small, poorly fitted or top-dose-only effect, or another doubt; inactive means no such curve, though single readings can be large; an effect the other way counts as inactive or inconclusive. Potency means the concentration at half of the fitted maximal effect.

SMILES	G9a inh	BAZ2B inh	Sfp PPTase inh	JMJD2A Tudor inh	HP1b binding inh
O=C(NNc1ccccc1F)C1CCC1	50µM*	-5%	-3%	-13%	61%
Cc1cc[n+](-c2[nH]c(=O)sc2/C=N/NC([S-])=Nc2ccccc2)cc1	28µM*	u	-21%	u	u
CCOc1ccc2nc3cc(NCc4ccc(OC)cc4)ccc3c(N)c2c1	35µM*	u	32µM*	u	38%
Cc1cc(C)c2c(N)c3ccccc3nc2n1	50µM*	2%	6%	2%	32%
Oc1ccc(/C=N/Nc2ccc(Cl)nn2)cc1O	-14%	-23%	79µM*	-18%	24%
CCOc1ccccc1NC(=O)CSc1ccc2nnc(CCNS(=O)(=O)c3ccccc3)n2n1	-3%[59 µM]	-22%	x	u	31%
CCOC(=O)C1=C(O)c2ccccc2C(=O)/C1=C\c1ccc(CC)cc1	5.6µM*	20µM*	2µM*	22µM*	-71%
Cc1ccc(/C=C/C(=O)Nc2ccc([N+](=O)[O-])cc2)o1	28µM*	50µM*	14µM*	-8%	14%
N#CC1=C(N)C(C#N)(C#N)C2(CCC3(CC2)OCCO3)C2CC3(CC=C12)OCCO3 (centres undefined)	-2%[59 µM]	100µM*	3%	-15%	33%
CCc1ccc(C2CC(c3ccccc3)n3ncnc3N2)cc1 (centres undefined)	79µM*	4%	1%	-33%	29%
CC(=O)c1c(C)oc2ccc(N(C(=O)Oc3ccccc3)S(=O)(=O)c3ccc(Br)cc3)cc12	-44%[59 µM]	-7%	x	-13%	23%
CC1CN(C(=O)COC(=O)Cc2c(Cl)cccc2Cl)CC(C)O1 (centres undefined)	x	x	x	0%	32%[57 µM]
CCOc1ccc2nc3cc(N)ccc3c(N)c2c1	u	x	-26%	x	x
N#CC1=C2SCN(C3CCCCC3)CN2C(=O)CC1c1ccc(Cl)cc1 (centres undefined)	2µM*	x	x	16µM*	u
NC[C@@H]1O[C@H](O[C@H]2[C@H](O)[C@H](O[C@@H]3O[C@H](CO)[C@@H](O)[C@H](N)[C@@H]3O)[C@@H](N)C[C@H]2N)[C@@H](O)[C@H](O)[C@@H]1O	30%[21.5 µM]	x	22%	x	x
CC1=C(C(=O)Nc2ccc(C)cc2C)C(c2ccc(C(C)C)cc2)n2nc(C(F)(F)F)nc2N1 (centres undefined)	-12%[59 µM]	0%	x	u	u
Cc1cc(C)c(NC(=O)C(=O)NCC(c2cccnc2)N2CCN(Cc3ccccc3)CC2)c(C)c1 (centres undefined)	-5%[59 µM]	3%	x	-12%	22%
Cn1c(=O)[nH]c(=O)c2c1nc(N1CCOCC1)n2Cc1ccccc1	1%[59 µM]	4%	x	-6%	31%
COc1ccc(C(=O)N/N=C(\C)CC(=O)Nc2ccc(N(C)C)cc2)c(OC)c1	13%[0.501 µM]	40µM*	3%	u	u
CC(=O)c1c(N=CN(C)C)nc(C)nc1-c1ccccc1	19%	-1%	15%	1%	26%
COc1cc(CCC(=O)NCc2ccc3c(c2)CCN3C(=O)c2ccccc2)cc(OC)c1OC	-2%[59 µM]	-7%	x	-14%	21%
O=[N+]([O-])c1cccc2c1ccc1ncccc12	12%[2.33 µM]	-2%	11%	-8%	10%
CCCNC1(C(N)=O)CCN(Cc2ccccc2)CC1	x	x	x	-10%	10%
O=C(NC(=S)Nc1ccccc1C(=O)O)c1ccc2ccccc2c1	28µM*	-22%	45µM*	-27%	-15%
COc1ccccc1CN1CC(C(=O)NCCc2ccc(C)o2)CCC1=O (centres undefined)	u	-14%	u	-8%	38%
SMILES	G9a inh	BAZ2B inh	Sfp PPTase inh	JMJD2A Tudor inh	HP1b binding inh
O=C(COc1nncc2ccccc12)Nc1ccc(F)c(F)c1	10%	-6%	10%	-5%	-6%
CC(=Nc1cccc(O)c1)c1sc2ccccc2c1O	u	40µM*	-18%	-10%	17%
Cc1nnc(C)c2c(C)n(-c3ccccc3)c(C)c12	-16%	-10%	-4%	u	-7%
Cc1cc(C)cc(C(=O)NC(CC(N)=O)c2ccc(NCCN3CCCC3)c([N+](=O)[O-])c2)c1 (centres undefined)	u	-28%	9%	-18%	27%
O=C1C=C(c2ccccc2)OC(c2ccccc2)O1 (centres undefined)	u	50µM*	13%	14%	81%
Brc1cc2c(cc1/C=N/Nc1nc(N3CCCC3)nc(N3CCOCC3)n1)OCO2	16µM*	-9%	4%	-27%	7%
CCOc1ccc(NC(=O)CC2C(=O)N(c3ccccc3)C(=O)N2CCc2sccc2C)cc1 (centres undefined)	10%[59 µM]	-5%	x	-13%	34%
CSCCC(NC(=O)c1cccc(S(=O)(=O)N2CCOCC2)c1)C(=O)Nc1cccc(C)c1 (centres undefined)	10µM*	-4%	-17%	-2%	20%
O=C(Oc1coc(CSc2ncccn2)cc1=O)c1cccs1	u	-23%	6%	-5%	46%
COc1cc(C2C(C(C)=O)=C(O)C(=O)N2c2ccc(Br)cn2)ccc1O (centres undefined)	2%[0.0925 µM]	u	-7%	89µM*	-1%
CC[N+]1(CC)CC2CCC(C)(C1)C2(C)C (centres undefined)	u	-12%	-4%	u	13%
Oc1cc2c(c(Cl)c1O)CCNCC2c1ccccc1 (centres undefined)	11µM*	x	50µM*	45µM*	-10%
O=C(OCCC12CC3CC(CC(C3)C1)C2)c1ccc(NCc2cc(O)ccc2O)cc1	x	x	x	25µM*	u
COc1cc(OC)c2c(c1C(CCN1CCN(c3ccccc3)CC1)c1ccc(N(C)C)cc1)OC(=O)CC2c1ccc(N(C)C)cc1 (centres undefined)	x	x	7%	13µM*	u
Cc1ccc(-n2nc3c(c2NC(=O)c2ccco2)CS(=O)C3)c(C)c1 (centres undefined)	14µM*	9%	x	-15%	23%
CCOc1ccc(CCNC(=O)c2nnc(Cc3ccc(Cl)cc3Cl)o2)cc1OCC	11%[59 µM]	-14%	x	-6%	16%
Cc1cccc2cc3c(N)c(C(=O)N4CCOCC4)sc3nc12	u	-38%[57.1 µM]	u	u	24%

High-throughput results as filed in PubChem.
